Data: PMC5540273 (PLoS ONE, 2017)

Tests used:
Conditions in all cases: concentration: 1 μM, replicates: in singlicate; n = 1
WNK1 = test system: WNK1
WNK2 = test system: WNK2
WNK3 = test system: WNK3
WNK4 = test system: WNK4
YANK1 = test system: T1, YANK1
T1 construct: gene STK32A

YANK2 = test system: T2, YANK2
T2 construct: gene STK32B

YANK3 = test system: T3, YANK3
T3 construct: gene STK32C

YES = test system: T4, YES
T4 construct: gene YES1

YSK1 = test system: T5, YSK1
T5 construct: gene STK25

YSK4 = test system: T6, YSK4
T6 construct: gene MAP3K19
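Note: KINOMEscan kinase panel screen.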

Structure (SMILES)	%Inh (WNK1) [%]	%Inh (WNK2) [%]	%Inh (WNK3) [%]	%Inh (WNK4) [%]	%Inh (YANK1) [%]	%Inh (YANK2) [%]	%Inh (YANK3) [%]	%Inh (YES) [%]	%Inh (YSK1) [%]	%Inh (YSK4) [%]
COc1cc(Nc2ccnc3cc(-c4ccncc4)ccc23)cc(OC)c1OC.Cl [GW494610]	22	4	16	19	2	32	9	76	0	98.5
Cc1ccc(NC(=O)c2ccc(Cl)c(Cl)c2)cc1-c1ccc(C(=O)Nc2ccncc2)cc1 [GSK1398460]	0	0	0	17	12	7	22	29	26	83
COc1ccc(C2=C(Nc3cccc(O)c3)C(=O)NC2=O)cc1 [SB-390766]	16	99.7	34	87	0	0	17	0	0	44
O=C(Nc1n[nH]c2nc(-c3ccccc3O)ccc12)C1CC1 [SB-711880]	0	30	0	0	0	0	0	0	0	70
COc1cc(Nc2nccc(N3CCC(NC(=O)Nc4ccc5c(c4)OCO5)C3)n2)cc(OC)c1OC (stereo not drawn) [GSK1379766]	11	11	46	5	0	0	6	7	0	45
O=C(Nc1n[nH]c2cc(-c3cccs3)ccc12)C1CC1 [SB-731284]	40	0	0	0	19	0	0	0	0	94
N#Cc1cnc2cc(-c3cnc(CNCCN4CCOCC4)s3)ccc2c1Nc1ccc(Oc2ccccc2)cc1 [GW664114]	74	95.9	94.2	89	0	0	0	97.1	19	97
Cc1ccc(Nc2ccnc(Nc3ccc(C)c(F)c3)n2)cc1O.Cl [GW582868]	41	12	31	49	1	0	1	53	0	25
CCOc1nccc(-c2c(-c3ccc(F)cc3)ncn2C2CCNCC2)n1 [SB-249175]	25	4	4	0	52	36	0	0	2	37
CN1CCN(Cc2ccc(NC(=O)Nc3ccc(N(C)c4ccnc(Nc5ccc(CS(C)(=O)=O)cc5)n4)cc3)cc2)CC1.Cl [GW827654]	36	45	42	0	19	0	6	0	7	100
CN(C)c1ncnc2nc[nH]c12 [SKF-31736]	15	0	10	13	0	0	0	0	0	10
O=C(O)C(F)(F)F.O=c1[nH]ccc2nc(N[C@@H]3CCNC3)nc(Nc3cc(Cl)cc(Cl)c3)c12 [GSK2188764]	8	26	30	0	40	0	9	12	82	99.7
COc1cccc(NC(=O)NCCNc2ccnc(Nc3ccc(F)cc3)n2)c1 [GSK1379879]	5	22	22	46	0	0	0	0	0	44
Nc1ncc(-c2cn[nH]c2)c2scc(-c3ccc4c(c3)CCN4C(=O)Cc3ccccc3)c12 [GSK2593067]	4	31	52	23	3	0	30	57	6	81
Cl.Cl.NC(CNC(=O)c1cc(Br)c(-c2ccnc3[nH]ccc23)s1)c1ccccc1 (stereo not drawn) [GSK1322949]	1	0	24	20	22	0	0	2	28	94.8
COc1ccc(NC(=O)c2ccoc2)cc1-c1ccc(C(=O)NCC2CC2)cc1 [GW810437]	9	0	12	0	0	13	12	0	0	34
Cn1cc(-c2ccc3c(c2)CCN3C(=O)Cc2cc(F)cc(F)c2F)c2c(N)ncnc21 [GSK2634140]	13	8	23	14	29	13	0	15	23	96.7

Structure (SMILES)	%Inh (WNK1) [%]	%Inh (WNK2) [%]	%Inh (WNK3) [%]	%Inh (WNK4) [%]	%Inh (YANK1) [%]	%Inh (YANK2) [%]	%Inh (YANK3) [%]	%Inh (YES) [%]	%Inh (YSK1) [%]	%Inh (YSK4) [%]
c1ccc(Oc2ccc(Nc3ccnc4cc(-c5ccc(CN6CCCCC6)o5)ccc34)cc2)nc1 [GW567143]	2	39	24	25	0	0	17	51	0	32
O=C(Nc1n[nH]c2nc(-c3ccccc3)ccc12)C1CC1 [SB-708999]	15	37	36	60	0	0	28	1	0	93.9
CSc1ccc(NC2=C(c3ccc(Cl)cc3)C(=O)NC2=O)cc1 [SB-317658]	20	24	4	0	0	2	33	0	0	21
COc1cccc2c(-c3ccncc3)c(-c3ccc(F)cc3)nn12 [GW468513]	0	0	31	24	65	72	72	15	4	6
CNc1nccc(-c2ccc3c(N)n[nH]c3c2)n1 [GSK2206003]	1	0	4	2	62	53	20	24	20	76
Cc1ccc(C)c(NC(=O)Nc2ccc(C)c(-c3ccc(C(=O)Nc4ccncc4)cc3)c2)c1 [GSK1398473]	17	97.6	11	17	7	0	15	29	0	87
CCn1c(-c2nonc2N)nc2c(-c3ccccc3)ncc(OCCCN)c21.O=C(O)C(F)(F)F.O=C(O)C(F)(F)F [GSK260205]	22	14	32	15	99.4	87	50	28	23	99.6
Cc1cc(-c2ccnc(Nc3cccc(C#N)c3)n2)cc(C)c1O [GSK1440913]	7	0	4	26	7	0	13	19	4	97
Cc1cc(-c2c(-c3ccc(F)cc3)ncn2CCCN2CCOCC2)nc(N)n1 [SB-222517]	0	0	0	0	0	13	16	0	20	11
O=C(O)C(F)(F)F.O=c1[nH]ccc2nc(N[C@@H]3CCNC3)nc(Nc3ccc4c(c3)S(=O)(=O)CC4)c12 [GSK2181306]	0	29	0	0	70	0	8	20	97.4	99.7
CS(=O)(=O)c1cccc(CNc2nc(Nc3ccc4c(c3)CCC(=O)N4)ncc2C(F)(F)F)c1	0	0	0	0	0	0	0	0	0	99
CC(C)(C)c1ccc(C(=O)Nc2cn3cc(-n4ccnc4)ccc3n2)cc1	0	3	0	0	0	0	0	0	0	79
COC(=O)Nc1nc2cc(Oc3ccc(NC(=O)Nc4cccc(SC)c4)cc3)ccc2[nH]1.Cl [GW697999]	0	3	29	27	14	0	0	29	3	85
CC(C)NCC(Cc1ccccc1)NC(=O)c1cc(Br)c(-c2ccnc3[nH]ccc23)s1.Cl.Cl (stereo not drawn) [GSK1383281]	0	0	0	18	21	0	0	0	40	83
Cl.Cl.NCC(NC(=O)c1cc(-c2cccnc2)c(-c2ccnc3[nH]ccc23)s1)c1ccccc1 (stereo not drawn) [GSK1323434]	2	0	80	50	26	0	14	18	17	84
COc1ccc(C)c(Nc2ccnc(Nc3ccc(-c4cnc[nH]4)cc3)n2)c1.Cl [GW784041]	0	0	0	0	0	0	0	29	0	7
